Experiment [1] addresses bovine Gamma-Aminobutyric Acid Type A Receptor Agonist (GABAR Agonist), GABRA1 (gene 780973) (UniProt P08219). The experiment can be described thus: NVS_LGIC_bGABAR_Agonist: NovaScreen (NVS) Ligand-Gated Ion Channel Assay for bovine Gamma-Aminobutyric Acid Type A Receptor Agonist (GABAR Agonist) (AID 2283338). In outline: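 Radioligand binding to bovine cerebellar membranes in agonist format, read by filter-based scintillation counting after 1 h. Primary screen in duplicate at 25 uM, with actives followed in concentration series. Gain of signal versus DMSO.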

The target in experiment [2] is Estrogen receptor (Homo sapiens) (UniProt P03372). The experiment can be described thus: OT_ER_ERaERa_1440: Odyssey Thera (OT) 24-hour HEK293T Protein-Complementation Assay for Estrogen Receptor-alpha/-alpha Homodimer (AID 2283349).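 Also: hits raise fluorescence above DMSO for agonists and antagonists alike.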 Put shortly:
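Protein-fragment complementation between two human ERα ligand-binding domains (aa 310-547) in stably transfected HEK293T cells was monitored after 24 h treatment, using fluorescence intensity relative to vehicle controls.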

In experiment [3] the target is Estrogen receptor (Homo sapiens) + Estrogen receptor beta (Homo sapiens) (UniProt P03372+Q92731). The experiment can be described thus: OT_ER_ERaERb_0480: Odyssey Thera (OT) 8-hour HEK293T Protein-Complementation Assay for Estrogen Receptor-alpha/-beta Heterodimer (AID 2283352). In outline: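 Increase in mean fluorescence intensity, measured by laser scanning plate cytometry, reported ER-alpha/ER-beta LBD complementation in HEK293T cells after 8 h chemical exposure. DMSO served as baseline; basal signal is low, punctate and cytoplasmic.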
Estrogen receptor (Homo sapiens) + Estrogen receptor beta (Homo sapiens), sequence (P03372 whole entry, looked up, the tested form may be a part): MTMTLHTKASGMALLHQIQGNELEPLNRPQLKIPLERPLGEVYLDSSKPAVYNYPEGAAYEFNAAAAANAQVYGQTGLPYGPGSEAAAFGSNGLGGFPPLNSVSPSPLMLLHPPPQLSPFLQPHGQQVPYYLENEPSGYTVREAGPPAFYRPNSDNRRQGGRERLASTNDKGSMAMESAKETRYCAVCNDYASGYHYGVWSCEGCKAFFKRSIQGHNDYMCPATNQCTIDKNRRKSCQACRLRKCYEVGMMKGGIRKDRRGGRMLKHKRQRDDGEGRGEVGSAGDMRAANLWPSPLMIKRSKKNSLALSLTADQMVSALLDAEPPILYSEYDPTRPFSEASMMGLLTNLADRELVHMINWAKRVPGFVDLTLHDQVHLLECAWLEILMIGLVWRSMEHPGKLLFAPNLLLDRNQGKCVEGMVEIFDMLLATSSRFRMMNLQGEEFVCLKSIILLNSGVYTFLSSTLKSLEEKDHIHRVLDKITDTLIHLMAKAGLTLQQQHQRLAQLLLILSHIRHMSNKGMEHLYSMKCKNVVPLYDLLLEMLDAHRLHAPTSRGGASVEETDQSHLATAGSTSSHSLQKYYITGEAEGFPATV
Estrogen receptor (Homo sapiens) + Estrogen receptor beta (Homo sapiens), sequence (Q92731 whole entry, looked up, the tested form may be a part): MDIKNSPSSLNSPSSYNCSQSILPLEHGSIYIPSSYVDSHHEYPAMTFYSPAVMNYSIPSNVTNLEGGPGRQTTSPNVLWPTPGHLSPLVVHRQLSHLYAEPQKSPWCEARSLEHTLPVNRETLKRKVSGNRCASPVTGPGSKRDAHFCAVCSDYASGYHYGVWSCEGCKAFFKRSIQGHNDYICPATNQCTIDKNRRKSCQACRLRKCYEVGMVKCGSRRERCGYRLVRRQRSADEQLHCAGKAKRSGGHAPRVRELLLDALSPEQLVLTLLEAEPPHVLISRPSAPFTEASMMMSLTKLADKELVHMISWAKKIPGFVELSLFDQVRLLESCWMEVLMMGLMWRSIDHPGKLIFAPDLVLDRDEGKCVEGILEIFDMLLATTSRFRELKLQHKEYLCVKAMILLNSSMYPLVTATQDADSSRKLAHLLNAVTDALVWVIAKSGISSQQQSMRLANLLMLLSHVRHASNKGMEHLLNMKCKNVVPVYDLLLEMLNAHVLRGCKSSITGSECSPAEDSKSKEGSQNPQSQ

Experiment [4] has as its target Androgen Receptor/SRC-1 Co-activator, AR (gene 367) (UniProt P10275). The experiment can be described thus: OT_AR_ARSRC1_0480: Odyssey Thera (OT) 8-hour HEK293T Protein-Complementation Assay for Androgen Receptor/SRC-1 Co-activator (AID 2283354).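 Also: hits raise the complementation signal above DMSO so AC50 marks enhancers.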 In outline: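 Measures AR/SRC-1 binding by Venus YFP fragment complementation in HEK293T stable lines at 8 h post-dose. Imaging quantifies the 488nm nucleus/cytoplasm ratio in ≥400 cells; DMSO defines baseline.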

The target in experiment [5] is human Peripheral-type Benzodiazepine Receptor (PBR), TSPO (gene 706) (UniProt P30536). The experiment can be described thus: NVS_MP_hPBR: NovaScreen (NVS) Membrane Protein Assay for human Peripheral-type Benzodiazepine Receptor (PBR) (AID 2283331).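 Also: hits reduce radioligand binding relative to DMSO baseline.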 In outline: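 Scintillation counts of filter-bound radioligand served as read-out after 1 h chemical dosing of human colonic membrane preparations. Activity was scored as signal loss against DMSO; initial duplicates at 25 uM, confirmatory concentration series afterward.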
human Peripheral-type Benzodiazepine Receptor (PBR), TSPO (gene 706), sequence (P30536 whole entry, looked up): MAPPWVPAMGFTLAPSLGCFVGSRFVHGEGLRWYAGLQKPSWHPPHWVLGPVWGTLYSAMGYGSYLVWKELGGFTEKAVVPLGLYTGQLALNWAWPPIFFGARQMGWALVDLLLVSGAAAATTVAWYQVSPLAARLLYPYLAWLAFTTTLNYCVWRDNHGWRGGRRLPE

For experiment [6], the target named is rat Peripheral-type Benzodiazepine Receptor (PBR), Tspo (gene 24230) (UniProt P16257). In words: NVS_MP_rPBR: NovaScreen (NVS) Membrane Protein Assay for rat Peripheral-type Benzodiazepine Receptor (PBR) (AID 2283335). Put shortly: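 Radioligand displacement, rat kidney membrane prep, 1 h exposure, filter-based scintillation read; DMSO baseline, loss-of-signal scored. Primary screen at 25 uM in duplicate, actives followed up in concentration series.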
rat Peripheral-type Benzodiazepine Receptor (PBR), Tspo (gene 24230), sequence (P16257 whole entry, looked up): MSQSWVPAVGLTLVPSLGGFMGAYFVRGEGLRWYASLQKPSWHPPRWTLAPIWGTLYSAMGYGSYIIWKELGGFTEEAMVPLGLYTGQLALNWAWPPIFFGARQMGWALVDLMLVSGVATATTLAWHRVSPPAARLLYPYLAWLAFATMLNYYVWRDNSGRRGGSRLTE

Experiment [7] has as its system guinea pig Histamine Receptor (H2), gene 100729734. The experiment can be described thus: NVS_GPCR_gH2: NovaScreen (NVS) G Protein-Coupled Receptor Assay for guinea pig Histamine Receptor (H2) (AID 2283342). Put shortly: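 Radioligand displacement on guinea pig striatal membranes, 1 h after dosing, filter-based scintillation counting; loss of signal versus DMSO. Single-point screen at 25 uM in duplicate, then concentration-response up to 50 uM.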

The target in experiment [8] is bovine Estrogen Receptor (ER), ESR1 (gene 407238) (UniProt P49884). In words: NVS_NR_bER: NovaScreen (NVS) Nuclear Receptor Binding Assay for bovine Estrogen Receptor (ER) (AID 2283345).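 Also: actives lower the bound radioligand count which means they displace the ER ligand.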 Put shortly: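 Cell-free radioligand binding with receptor from bovine uterine membranes, read by scintillation counting 18 h after dosing. Loss of specific binding was scored against DMSO; primary screen at 25 uM in duplicate, actives then run as concentration series.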
bovine Estrogen Receptor (ER), ESR1 (gene 407238), sequence (P49884 whole entry, looked up): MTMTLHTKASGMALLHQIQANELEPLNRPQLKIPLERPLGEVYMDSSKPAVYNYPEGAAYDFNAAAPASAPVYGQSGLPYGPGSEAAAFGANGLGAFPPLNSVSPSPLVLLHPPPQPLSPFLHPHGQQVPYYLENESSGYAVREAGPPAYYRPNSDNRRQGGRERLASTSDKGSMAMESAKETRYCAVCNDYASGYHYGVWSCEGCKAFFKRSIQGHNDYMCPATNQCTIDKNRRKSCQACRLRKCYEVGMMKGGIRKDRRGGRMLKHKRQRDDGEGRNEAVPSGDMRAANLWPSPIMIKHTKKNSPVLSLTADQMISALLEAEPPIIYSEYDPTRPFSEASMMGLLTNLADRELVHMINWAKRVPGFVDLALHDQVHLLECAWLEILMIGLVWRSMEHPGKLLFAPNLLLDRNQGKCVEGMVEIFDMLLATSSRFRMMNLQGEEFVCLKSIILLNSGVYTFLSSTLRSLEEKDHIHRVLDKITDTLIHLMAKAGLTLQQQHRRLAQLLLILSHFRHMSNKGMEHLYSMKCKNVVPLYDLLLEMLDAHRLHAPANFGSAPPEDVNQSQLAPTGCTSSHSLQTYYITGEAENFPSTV

In experiment [9] the target is Voltage-gated inwardly rectifying potassium channel KCNH2 (Homo sapiens) (UniProt Q12809). The experiment can be described thus: NVS_IC_hKhERGCh: NovaScreen (NVS) Ion Channel Assay for human Potassium Channel ERG (KhERGCh) (AID 2283333). Put shortly:
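Cell-free radioligand competition binding on hERG protein extracted from CHO cells, read by filter-based scintillation counting 0.75 h after dosing. Primary screen at 25 uM in duplicate, actives followed in concentration series. Signal loss fitted versus DMSO.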

Experiment [10] in a line: NVS_IC_rCaBTZCHL: NovaScreen (NVS) Ion Channel Assay for Calcium Channel, Type L, Benzothiazepine Site (CaBTZCHL) (AID 2283337). Put shortly: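 Competitive displacement of a site-specific radioligand from rat cortex membranes, measured as signal loss against DMSO baseline by filter radiodetection after 1.5 h. Single-point 25 uM primary screen.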
Experiment [11] has as its target Glutamate receptor ionotropic, kainate 1 (Rattus norvegicus) (UniProt P22756). The experiment can be described thus: NVS_IC_rKAR: NovaScreen (NVS) Ion Channel Assay for rat Kainic Acid Receptors (KAR) (AID 2283334; active = hit-call score of the fitted dose curve at least 0.9, where 1 is the maximum; inactive = score below 0.9). In outline: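 Radioligand displacement binding using rat forebrain membranes, 1 h incubation, filter-based scintillation counting. Screened in duplicate at 25 uM, with actives retested in concentration-response up to 50 uM; fitted against DMSO.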

The target of experiment [12] is Estrogen receptor (Homo sapiens) (UniProt P03372). The experiment can be described thus: OT_ER_ERaERa_0480: Odyssey Thera (OT) 8-hour HEK293T Protein-Complementation Assay for Estrogen Receptor-alpha/-alpha Homodimer (AID 2283351).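 Also: rise in fluorescence from reassembled reporter fragments on ERα LBD homodimer in nucleus or whole cell.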 In outline: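 Binding reporter in which dimerisation of ERα LBD (aa 310-547) fusions reconstitutes a fluorescent reporter in HEK293T cells. Compounds incubated 8 h; mean fluorescence intensity increase versus DMSO scored.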
Estrogen receptor (Homo sapiens), sequence (P03372 whole entry, looked up, the tested form may be a part): as the sequence (P03372 whole entry, looked up, the tested form may be a part) above

The target of experiment [13] is Small conductance calcium-activated potassium channel protein 1 (Rattus norvegicus) (UniProt P70606). In words: NVS_IC_rKCaCh: NovaScreen (NVS) Ion Channel Assay for rat Potassium Channel, Ca2+ Act., VI (KCaCh) (AID 2283336). Put shortly:
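Radioligand binding to rat forebrain membranes, cell-free, read 1 hour after dosing by filter-based scintillation counting. Compounds first run in duplicate at 25 uM, actives then in concentration series; loss of signal vs DMSO indicates displacement.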

For experiment [14], the target named is rat Glycine Receptor, Strychnine-sensitive (GlyRStrySens), Glra1 (gene 25674) (UniProt P07727). The experiment can be described thus: NVS_LGIC_rGlyRStrySens: NovaScreen (NVS) Ligand-Gated Ion Channel Assay for rat Glycine Receptor, Strychnine-sensitive (GlyRStrySens) (AID 2283341). Put shortly:
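Radioligand displacement on rat spinal cord membranes, 1 hr, filter scintillation read-out. Single-concentration duplicate screen at 25 uM; chemicals meeting threshold (e.g., 30% inhibition) rerun in concentration-response up to 50 uM. Loss of binding fitted versus DMSO.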

For a further experiment, the system named is NCBI gene 100848466. In words: NVS_NR_bPR: NovaScreen (NVS) Nuclear Receptor Binding Assay for bovine Progextron Receptor (PR) (AID 2283343). In outline: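 Membranes from bovine uterus; radiolabelled ligand plus test chemical; 18 h; scintillation read-out. Activity = signal loss vs DMSO. Primary: 25 uM, duplicate; secondary: concentration series.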

Records with an inconclusive call do not appear. Activity calls are given as the source filed them. The calls were made as follows, unless noted: active = hit-call score of the fitted dose curve at least 0.9, where 1 is the maximum; inconclusive = response in the unintended direction; inactive = score below 0.9.

Androgen Receptor/SRC-1 Co-activator, AR (gene 367), sequence (P10275 whole entry, looked up, the tested form may be a part): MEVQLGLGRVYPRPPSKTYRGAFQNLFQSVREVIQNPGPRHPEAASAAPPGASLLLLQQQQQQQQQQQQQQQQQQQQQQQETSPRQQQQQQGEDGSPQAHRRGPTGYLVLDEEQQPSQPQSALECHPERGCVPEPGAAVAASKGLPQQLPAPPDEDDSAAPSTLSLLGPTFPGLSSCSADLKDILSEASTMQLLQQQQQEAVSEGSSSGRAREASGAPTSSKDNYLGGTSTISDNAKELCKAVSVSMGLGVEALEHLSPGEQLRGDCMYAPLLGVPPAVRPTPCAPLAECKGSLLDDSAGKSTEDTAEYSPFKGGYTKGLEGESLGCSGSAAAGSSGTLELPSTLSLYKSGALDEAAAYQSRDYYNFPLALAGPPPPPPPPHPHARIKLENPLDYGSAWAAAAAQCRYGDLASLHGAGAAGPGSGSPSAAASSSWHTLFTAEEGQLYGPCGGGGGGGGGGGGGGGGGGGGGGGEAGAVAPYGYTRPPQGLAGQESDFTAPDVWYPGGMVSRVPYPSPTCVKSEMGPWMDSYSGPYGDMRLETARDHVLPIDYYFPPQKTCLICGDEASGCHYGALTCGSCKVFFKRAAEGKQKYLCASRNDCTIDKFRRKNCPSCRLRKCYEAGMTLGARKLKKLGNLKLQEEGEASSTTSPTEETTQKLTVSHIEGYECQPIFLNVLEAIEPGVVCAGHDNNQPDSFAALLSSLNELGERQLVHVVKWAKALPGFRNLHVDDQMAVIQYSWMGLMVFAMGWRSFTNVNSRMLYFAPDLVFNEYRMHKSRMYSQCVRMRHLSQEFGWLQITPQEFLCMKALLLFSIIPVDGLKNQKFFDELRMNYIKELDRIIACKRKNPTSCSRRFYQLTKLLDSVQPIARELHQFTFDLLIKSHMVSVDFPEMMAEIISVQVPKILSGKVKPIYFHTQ
Small conductance calcium-activated potassium channel protein 1 (Rattus norvegicus), sequence (P70606 whole entry, looked up): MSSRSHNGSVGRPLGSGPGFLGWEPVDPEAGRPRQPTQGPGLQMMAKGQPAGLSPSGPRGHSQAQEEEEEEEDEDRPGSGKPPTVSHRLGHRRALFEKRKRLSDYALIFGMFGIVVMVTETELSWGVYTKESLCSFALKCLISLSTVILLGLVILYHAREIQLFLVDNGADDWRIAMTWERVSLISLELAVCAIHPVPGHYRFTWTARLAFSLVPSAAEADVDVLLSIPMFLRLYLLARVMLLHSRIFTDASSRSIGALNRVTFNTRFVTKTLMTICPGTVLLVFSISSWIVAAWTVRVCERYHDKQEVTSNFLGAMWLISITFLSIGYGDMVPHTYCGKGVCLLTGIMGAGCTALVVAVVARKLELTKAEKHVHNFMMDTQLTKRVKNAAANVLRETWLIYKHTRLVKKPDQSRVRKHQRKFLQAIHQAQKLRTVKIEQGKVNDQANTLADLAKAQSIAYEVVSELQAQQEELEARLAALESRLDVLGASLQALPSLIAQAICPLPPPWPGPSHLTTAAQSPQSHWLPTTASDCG
bovine Gamma-Aminobutyric Acid Type A Receptor Agonist (GABAR Agonist), GABRA1 (gene 780973), sequence (P08219 whole entry, looked up): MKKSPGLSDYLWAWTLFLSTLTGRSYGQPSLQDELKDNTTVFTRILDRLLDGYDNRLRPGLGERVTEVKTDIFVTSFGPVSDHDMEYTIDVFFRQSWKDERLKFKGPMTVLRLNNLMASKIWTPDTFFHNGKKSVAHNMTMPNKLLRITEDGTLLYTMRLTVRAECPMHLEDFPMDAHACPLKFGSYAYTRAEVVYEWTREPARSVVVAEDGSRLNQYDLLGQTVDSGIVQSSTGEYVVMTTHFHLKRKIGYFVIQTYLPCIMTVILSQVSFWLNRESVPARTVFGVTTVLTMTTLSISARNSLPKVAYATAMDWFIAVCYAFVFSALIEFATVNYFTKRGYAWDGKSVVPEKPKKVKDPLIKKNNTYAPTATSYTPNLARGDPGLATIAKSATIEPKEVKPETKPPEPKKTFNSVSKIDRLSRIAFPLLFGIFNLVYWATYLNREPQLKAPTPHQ

`CC(C)(C)c1cc(O)c(C(C)(C)C)cc1O`: the result in [1], in experiment [2], in experiment [3] and in experiment [4] was inactive.
As a reminder, the AC50 is the concentration giving half of the maximal activity seen. Take `NC(=O)Cn1c(=O)cc(CCN2CCN(c3nccc4sccc34)CC2)c2ccc(F)cc21`: the AC50 was 1.77 µM (active) in experiment [5], 1.6 µM (active) in experiment [6] and 1.82 µM (active) in [7]. Also, in experiment [2], the compound was classed as inactive.
As to `Nc1ccccc1N`, the compound was classed as inactive in [5], in experiment [8] and in [2].
Regarding `CN1CCN(Cc2cc(-c3ccc4[nH]c(=O)oc4c3)co2)[C@@H](c2ccc(F)cc2)C1`, the outcome in experiment [9] and in experiment [8] was inactive. Also, the figures for the AC50 in [10] and in experiment [7] were 5.34 µM (active) and 0.445 µM (active), respectively.
Take `COc1cc(S(=O)(=O)O)c(C)cc1N=Nc1c(O)ccc2cc(S(=O)(=O)O)ccc12`: the compound was called inactive in [11], in experiment [10], in experiment [2] and in experiment [12].
On to `CC=Cc1ccc(O)c(OC)c1`, for which the results for the AC50 in [5], in experiment [6] and in [2] were 17.2 µM (active), 3.55 µM (active) and 73.5 µM (active), respectively. Besides, in experiment [13], the result was inactive.
For `NS(=O)(=O)c1cc2c(cc1Cl)NCNS2(=O)=O`, the result in [6], in experiment [2] and in experiment [3] was inactive.
Turning to `Cc1ccc(C)c(O)c1C`, the compound was classed as inactive in [14].
`O=[N+]([O-])C(CO)(CO)CO`: the outcome with NCBI gene 100848466 was inactive.
As for `Cc1ccc(C)c(C)c1`, the compound was called inactive in experiment [2], in [3] and in [4].
As for `CCCCCC(=O)O`, the result in experiment [2], in experiment [12] and in [3] was inactive.
As for `Cc1ccc(N(C)C)cc1`, the compound was classed as inactive in experiment [2] and in experiment [4].
Turning to `O=c1[nH]cc(F)c(=O)[nH]1`, the call in [2], in experiment [12] and in experiment [3] was inactive.
On to `NCC1(Cc2noc(=O)[nH]2)CCCCC1`, for which the compound was called inactive in [2], in [12] and in experiment [3].
As for `C[Si]1(C)O[Si](C)(C)O[Si](C)(C)O[Si](C)(C)O1`, the compound was called inactive in experiment [2] and in [3].
Turning to `CN1CCCC1=O`, the compound was classed as inactive in experiment [2] and in experiment [3].
For `CCOC(=O)CCC(=O)OCC`, the compound was classed as inactive in experiment [2] and in experiment [3].
Consider `CNC(=O)[C@H]1O[C@@H](n2cnc3c(NCc4cc(Cl)ccc4OCc4cc(C)no4)ncnc32)[C@H](O)[C@@H]1N`, for which the AC50 in [2] was 11.9 µM (active). Besides, the call in [12], in experiment [3] and in [4] was inactive.
Turning to `COc1ccc(C)cc1N`, the outcome in experiment [2] and in experiment [4] was inactive.
Turning to `CCCCOC(=O)CCCCCCCCC(=O)OCCCC`, the compound was called inactive in experiment [2] and in experiment [3].
Turning to `CC(=O)Oc1ccccc1C(=O)O`, the outcome in experiment [2], in experiment [12], in experiment [3] and in experiment [4] was inactive.
With `Cc1cccc(C)c1O`, the compound was classed as inactive in experiment [2], in experiment [12], in [3] and in [4].
Turning to `CCOC(=O)C(C)(C)Oc1ccc(Cl)cc1`, the compound was classed as inactive in experiment [2], in experiment [12] and in experiment [3].
As for `O=c1c(O)c(-c2ccc(O)c(O)c2)oc2cc(O)cc(O)c12`, the result in [2] was inactive. Moreover, the AC50 in experiment [3] is 13.4 µM (active).
Consider `FC(F)(F)C(F)(F)C(F)(F)C(F)(F)C(F)(F)C(F)(F)CCI`, for which the call in experiment [2] and in experiment [12] was inactive.
Regarding `CC1=C(/C=C/C(C)=C/C=C/C(C)=C/CO)C(C)(C)CCC1`, the compound was called inactive in experiment [2], in [12] and in [3].
Consider `COCCOC[C@H](CC1(C(=O)NC2CCC(C(=O)O)CC2)CCCC1)C(=O)Oc1ccc2c(c1)CCC2` (some centres not stated), for which the call in experiment [2] and in [4] was inactive.
`COCCOCCOC`: the result in experiment [2] and in experiment [3] was inactive.
Turning to `Cc1ccccc1Cl`, the outcome in experiment [2], in experiment [12] and in [4] was inactive.
Turning to `C1CCC(SSC2CCCCC2)CC1`, in experiment [2], the outcome was inactive. Further, in [3], the AC50 is 50 µM (active).
Consider `Cc1nc(C)nc(N2C[C@@H](C)N(c3ccnc([C@@H](C)O)n3)[C@@H](C)C2)n1`, for which, in experiment [12], the call was inactive.
On to `CCCCCCOCCO`, for which the outcome in experiment [2], in [12] and in [3] was inactive.
Consider `CCCCCCCCCCO`, for which the result in [2], in [12] and in [3] was inactive.
As to `Cc1c(C(=O)O)c(O)cc2c1C(=O)c1c(O)c([C@@H]3O[C@H](CO)[C@@H](O)[C@H](O)[C@H]3O)c(O)c(O)c1C2=O`, the call in [2], in experiment [12] and in experiment [3] was inactive.
As for `CCCCCCCCCCCCCO`, the result in experiment [2] and in experiment [3] was inactive.
As to `O=C(O)CCCCC(=O)O`, the call in [2], in experiment [12] and in experiment [3] was inactive.
In the case of `CCCCCCCCCCCCCCCC`, the outcome in experiment [2] and in [12] was inactive.
In the case of `Clc1cc(Cl)c(Cl)cc1Cl`, the outcome in [2] and in experiment [12] was inactive.

(Values after PubChem BioAssay (EPA / NIEHS).)
